Assay results taken from PubChem BioAssay AID504441 (Broad Institute, 2011).
Screen size: about 310,000 compounds; about 1,300 (0.42%) were called active. Rule as the data show it: active = inhibition above about 50%; inactive = the rest. The entries come from a sample that favours actives as a whole.

molecular target: Dual specificity tyrosine-phosphorylation-regulated kinase 1A (Rattus norvegicus) (UniProt Q63470); assay: inhibition of Dyrk1A kinase activity – biochemical, single point, plate reader, primary screen (AID 504441); conditions: ADP-Glo luminescence, NFATc1 peptide, at 12.5 µM, hits give high values;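 also: plate controls were vehicle with enzyme for no effect and no enzyme for full effect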

SMILES	inhibition
COc1cc(OC)cc(-c2cc3ccc(F)cc3cn2)c1	13.1% (inactive)
CCCCNC(=O)C(C)N(CCN(C)C)C(=O)CCCN1C(=O)NC(c2ccc(Cl)cc2)C(C(=O)OCc2ccccc2)=C1C (configuration not stated)	5.26% (inactive)
COc1ccc(-c2nc3cc(C)ccn3c2NC2CCCCC2)cc1SC1CCCCC1	1.83% (inactive)
CCOC(=O)c1ccccc1OC(=O)Oc1ccccc1C(=O)OCC	4.02% (inactive)
CN(C(=O)c1cccc(NC(=O)Cc2ccc(NC(=O)C3CCCN(C(=O)C4CCCC4)C3)cc2)c1)C1CCC1 (configuration not stated)	2.93% (inactive)
Cc1cc(OCCCC(=O)Nc2cc(S(=O)(=O)N3CCOCC3)ccc2N2CCOCC2)ccc1Cl	1.11% (inactive)
O=[N+]([O-])c1ccc(COc2ccccc2CN2CCOCC2)cc1	4.81% (inactive)
O=C1CCN(Cc2ccccc2)CCN1[C@H](CSc1ccccc1)c1ccccc1	7.38% (inactive)
CC(=O)Nc1cccc(-c2csc(Nc3cccc(C)n3)n2)c1	9.85% (inactive)
CN1CCN(/N=C/c2ccc(-c3ccc([N+](=O)[O-])cc3)o2)CC1	4.45% (inactive)
Cc1cccc(-c2nc(Nc3ccc(O)cc3)c3ccccc3n2)c1	62% (active)
CCOc1cc(/C=C2\SC(N3CCCCC3)=NC2=O)ccc1O	62.2% (active)
c1coc(CNc2ncnc3ccccc23)c1	6.44% (inactive)
COc1ccc(S(=O)(=O)N2CCc3ccccc32)cc1C(=O)Nc1cc(S(C)(=O)=O)ccc1Cl	-1.51% (inactive)
Cc1cc(NC(=O)C(C)SCC(=O)Nc2cccc(S(=O)(=O)N3CCCCCC3)c2)no1 (configuration not stated)	-1.84% (inactive)
Cc1ccnc(NS(=O)(=O)c2ccc(NC(=O)c3oc4ccccc4c3C)cc2)n1	28.5% (inactive)
Cc1ccnc(NS(=O)(=O)c2ccc(NC(=O)c3oc4ccc(F)cc4c3C)cc2)n1	1.02% (inactive)
CSc1ncnc2c1ncn2CC(=O)C1CCC2C3CCC4=CC(=O)CCC4(C)C3CCC12C (configuration not stated)	5.41% (inactive)
NC(=O)c1ncn([C@@H]2O[C@H](CN=C3NS(=O)(=O)c4ccccc43)[C@@H](O)[C@H]2O)n1	3.02% (inactive)
O=C(Nc1ccc(S(=O)(=O)N2CCOCC2)cc1)C1CCN(S(=O)(=O)c2ccc(Cl)cc2)CC1	7.12% (inactive)
NN=C(NN=Cc1ccccc1)c1ccccc1	-4.79% (inactive)
O=C(Nc1cccc(Br)c1)C1CC(=O)N(C2CCCC2)C1 (configuration not stated)	-2.1% (inactive)
Cc1ccc(/C=C(\C#N)C(=O)Nc2cccc3ncccc23)o1	84.4% (active)

SMILES	inhibition
N#CCc1c[nH]c2ccc([N+](=O)[O-])cc12	20% (inactive)
O=C(c1cccc(S(=O)(=O)N2CCCCCC2)c1)N1CCN(Cc2ccccc2)CC1	-0.662% (inactive)
NC(=O)C1(N2CCCC2)CCN(Cc2ccccc2)CC1	-3.22% (inactive)
COc1ccc2nc(N3C(=O)C(O)=C(C(=O)c4ccco4)C3c3ccco3)sc2c1 (configuration not stated)	7.88% (inactive)
Cc1[nH]c2ccccc2c1CCN(Cc1cccs1)C(=S)NC(C)(C)C	-4.25% (inactive)
COc1cccc2c(O)cc(=O)n(C)c12	26.6% (inactive)
O=C1C=C(NS(=O)(=O)c2ccccc2)C(=O)c2ccccc21	0.22% (inactive)
O=S(=O)(Cc1ccc(Cl)cc1Cl)c1ccc(Cl)cc1	-0.684% (inactive)
O=[N+]([O-])c1ccc(NCCCN2CCOCC2)c(Cl)c1	0.781% (inactive)
CC(=O)Nc1cccc(C(=O)OCC(=O)c2ccc3c(c2)OCO3)c1	69.4% (active)
CCN(CC)S(=O)(=O)c1cccc(NC(=O)c2ccc(S(=O)(=O)N3CCCC3)cc2)c1	1.24% (inactive)
CN(O)C(=S)c1ccccc1	-0.499% (inactive)
Cc1ccc(S(=O)(=O)n2oc(=O)c(C3CCCCC3)c2N)cc1	-0.128% (inactive)
COc1ccc(N=C2C=CC(=O)O2)cc1	7.98% (inactive)
COc1ccc(CNCCCn2cnc3c(OCc4ccccc4)ncnc32)cc1	6.66% (inactive)
O=C(O)C(c1cccs1)C1(O)CCCCC1 (configuration not stated)	2.77% (inactive)
O=C(NC1=CC(=O)c2ccccc2C1=O)c1ccccc1	-0.529% (inactive)
c1ccc(C(=NNc2nc3ccccc3s2)c2ccccn2)cc1	12.7% (inactive)
Cc1ccc(S(=O)(=O)N2CCN(C(=O)COC(=O)/C=C/c3cccc(Cl)c3)CC2)c(C)c1	2.98% (inactive)
Cn1c(=O)[nH]c(=O)c2c1nc(N1CCN(C(c3ccccc3)c3ccccc3)CC1)n2CCO	1.27% (inactive)
C[C@@H]1O[C@@H](OC[C@H]2O[C@@H](Oc3c(-c4ccc(O)cc4)oc4cc(O)cc(O)c4c3=O)[C@H](O)[C@@H](O)[C@@H]2O)[C@H](O)[C@H](O)[C@H]1O	66.5% (active)
CN1c2ccc(C=O)c3c(C=O)ccc(c23)N(C)C1(C)C	91.2% (active)
CC(C)(C)OC(=O)N1CCC(C(=O)Nc2cccc(C(=O)NCCc3ccccc3)c2)CC1	-16.9% (inactive)

SMILES	inhibition
COc1ccc(S(=O)(=O)N(C)C[C@@H]2Oc3ccc(NS(=O)(=O)c4cn(C)cn4)cc3C(=O)N([C@@H](C)CO)C[C@@H]2C)cc1	0.973% (inactive)
O=C(O)C(CCc1ccccn1)c1ccccc1 (configuration not stated)	3.61% (inactive)
C=C(C)Cn1c(N2CCN(CC)CC2)nc2c1c(=O)[nH]c(=O)n2C	55.9% (active)
CCOC(=O)[C@H]1[C@H]2COc3ccc(Br)cc3[C@@H]2N2C(=O)CN(C)C(=O)[C@@]12C	-7.39% (inactive)
COC1=CC(=O)OC(C)(c2ccccc2)C1 (configuration not stated)	1.06% (inactive)
COc1ccc(S(=O)(=O)N(C)C[C@H]2Oc3ccc(NS(=O)(=O)c4cccs4)cc3CC(=O)N([C@H](C)CO)C[C@H]2C)cc1	55.4% (active)
CCOC(=O)C1CCCN(C(=O)C2CCN(S(=O)(=O)c3ccc(Cl)c(C(F)(F)F)c3)CC2)C1 (configuration not stated)	-9.38% (inactive)
CC(=O)Nc1cccc(-c2cnc3ccccc3n2)c1	50.4% (active)
O=C(NC(Nc1nc2ccc([N+](=O)[O-])cc2s1)(C(F)(F)F)C(F)(F)F)c1ccccc1	73.9% (active)
O=C(Nc1cccc2ncccc12)c1ccc(-c2ccc(Cl)cc2Cl)o1	12.4% (inactive)
O=C(Cc1ccc([N+](=O)[O-])cc1)NCCc1ccc2c(c1)OCO2	3.06% (inactive)
COc1ccc(Nc2ccc3ccccc3c2)cc1	-0.0929% (inactive)
Cc1nc(N)nc(SCc2ccc([N+](=O)[O-])cc2)c1N	-3.28% (inactive)
O=C(C1CCN(S(=O)(=O)c2ccc(Br)s2)CC1)N1CCN(c2ccccc2)CC1	2.78% (inactive)
COc1cccc(C(=O)NNC(=O)/C=C/c2ccccc2)c1	59.9% (active)
COc1cc(C2c3cc4c(cc3C(O)C3COC(=O)C23)OCO4)cc(OC)c1OC (configuration not stated)	0.167% (inactive)
CC(C)Cn1cnc2c(SCc3ccc(Cl)cc3)nc(N)nc21	7.52% (inactive)
CC(=O)C1C(c2cccc(Oc3ccccc3)c2)NC(=O)NC1(O)C(F)(F)F (configuration not stated)	-5.37% (inactive)
CCOCCCNC(=O)C(NC(=O)c1ccc(=O)[nH]c1)c1ccc(C)cc1 (configuration not stated)	4% (inactive)
O=C(Nc1ccc2ccccc2c1[N+](=O)[O-])c1ccccc1	3.22% (inactive)
Nc1nc(NCCCN2CCOCC2)nc(Nc2ccccc2)c1[N+](=O)[O-]	67.2% (active)
CC(=O)C1C(c2ccc(Cl)cc2)NC(=O)NC1(O)C(F)(F)F (configuration not stated)	57.4% (active)
CC(=O)Oc1cccc(C(=O)Nc2ccccc2NC(=O)c2cccc(OC(C)=O)c2)c1	-0.37% (inactive)

SMILES	inhibition
O=C(OCC1OC(Oc2ccc(O)cc2)C(O)C(O)C1O)c1ccccc1 (configuration not stated)	13.6% (inactive)
Cc1ccc(S(=O)(=O)N2C[C@@H]3CCCC[C@@H]3[C@@H](C)[C@H]2c2cn(Cc3ccccc3)c3ccc(F)cc23)cc1	-0.552% (inactive)
O=[N+]([O-])c1cc(Br)c(O)c(/C=N/Nc2nc3ccccc3s2)c1	32.7% (inactive)
CC(=O)Nc1cccc(-c2nc3ccccc3s2)c1C	-0.865% (inactive)
COc1cc2c(cc1OC)C1C(=O)c3cc(OS(C)(=O)=O)c(OC)cc3C1N(C)C2=O (configuration not stated)	3.14% (inactive)
COc1ccc2oc(C)c(NC(C)=O)c2c1	1.53% (inactive)
CCOC(=O)COc1cc(OCC(=O)OCC)c2c(=O)cc(-c3ccccc3)oc2c1	0.414% (inactive)
NC(CSC1(c2ccccc2)c2ccccc2-c2ccccc21)C(=O)O (configuration not stated)	-0.913% (inactive)
Cc1cc(/C=N/Nc2ccc([N+](=O)[O-])cn2)c(C)n1-c1cccc(C(=O)O)c1	50.2% (active)
CCOC(=O)Cn1c(=O)n(Cc2ccc(OC)cc2)c(=O)c2cccnc21	2.78% (inactive)
NC(=O)C1CCN(C(=O)c2cc(S(=O)(=O)N3CCN(c4ccccc4)CC3)ccc2Cl)CC1	8.45% (inactive)
CCN1C(=NCCc2cccnc2)N[C@@H](c2ccccc2)[C@H](C(=O)OC)[C@H]1C	-12.5% (inactive)
O=C1OCC2=C1C(c1ccc(Cl)cc1)c1cc3c(cc1O2)OCO3 (configuration not stated)	-1.45% (inactive)
COc1ccc2[nH]c(C)c(CCN(Cc3cccs3)C(=S)Nc3ccccc3OC)c2c1	57.4% (active)
O=[N+]([O-])c1ccc(NS(=O)(=O)c2ccccc2)c(Cl)c1	-7.67% (inactive)
O=C(O)c1cc(Cl)c(Cl)cc1C(=O)Nc1cccc2ncccc12	31.9% (inactive)
COc1cc(O)c2c(=O)c3c(O)c(O)ccc3oc2c1OC	50.1% (active)
O=C(NN=Cc1ccccc1O)NN=Cc1ccccc1O	6.12% (inactive)
CC/C(=C(/c1ccccc1)c1ccc(OCC[N+](C)(C)C)cc1)c1ccccc1	7.18% (inactive)
CCOC(=O)N(Cc1ccccc1)C1CC1	-0.945% (inactive)
CC(=O)Nc1cccc(Nc2nc(-c3cccs3)nc3ccccc23)c1	26.8% (inactive)
CCn1c(-c2cccnc2Cl)nc2cc(C)c(C)cc21	2.9% (inactive)
COc1cc2[nH]c(O)c(C=O)c2cc1OC	3.93% (inactive)
